This test in a line: chemical genetic growth profiling, strain panel (AID 1159580).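 Also: tested at 20 µM; growth read once vehicle control cultures reached saturation at 30 °C; 1 = growth at the plate median or of vehicle wells; lower values mean less growth of the strain.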 To be noted: S. cerevisiae deletion strains, growth OD.
[1] abbreviates: locus YAL013W, strain DEP1, hits give low values.
Setting [2] is: locus YDR150W, strain NUM1, hits give low values.
Where [3] appears, read: locus YJR075W, strain HOC1, hits give low values.
[4] abbreviates: locus YMR307W, strain GAS1, hits give low values.
Where [5] appears, read: locus YPL241C, strain CIN2, hits give low values.

The whole screen tested about 5,500 compounds, of which about 2,000 (36%) were called active. About 18% were inconclusive and are not listed. The list shows a part of the results. Unmarked numbers belong to inactive results. Rule as the data show it: active = normalized growth mostly below about 0.91 (no sharp cut-off); inconclusive = no clear call, values can overlap the other calls; inactive = mostly above about 0.92.

As to `COc1cc(C2Nc3cccc4cccc(c34)N2)cc(OC)c1OC`, the normalized growth is 0.962 under setting [1]; 1.01 (locus YBR229C, strain ROT2, hits give low values); 1.02 (locus YCL061C, strain MRC1, hits give low values); 1.05 (locus YDL101C, strain DUN1, hits give low values); 0.985 (locus YDL134C, strain PPH21, hits give low values); 1.04 under setting [2]. The normalized growth by setting is: (locus YEL061C, strain CIN8, hits give low values) 0.925; (locus YGR078C, strain PAC10, hits give low values) 1.02; (locus YHR030C, strain SLT2, hits give low values) 0.729; (locus YHR087W, strain rtc3, hits give low values) 1.01; (locus YJL187C, strain SWE1, hits give low values) 0.992; (locus YJR043C, strain POL32, hits give low values) 1.01. The normalized growth under setting [3] was 1.07; the normalized growth (locus YLR039C, strain RIC1, hits give low values) is 0.751 (active); the normalized growth (locus YLR058C, strain SHM2 (second series), hits give low values) is 1; the normalized growth (locus YLR085C, strain ARP6, hits give low values) is 0.881; the normalized growth (locus YLR262C, strain YPT6, hits give low values) is 0.808 (active); the normalized growth (locus YML094W, strain GIM5, hits give low values) was 0.883. Also, the normalized growth is 1 (locus YMR219W, strain ESC1, hits give low values); 0.996 (locus YMR263W, strain SAP30, hits give low values); 0.661 (active) under setting [4]; 1.02 (locus YNL153C, strain GIM3, hits give low values); 0.877 (locus YNL298W, strain CLA4 (second series), hits give low values); 1 (locus YNL322C, strain KRE1, hits give low values). The normalized growth runs as follows: (locus YNR030W, strain Alg12, hits give low values) 0.736 (active); (locus YPL055C, strain LGE1, hits give low values) 0.945; under setting [5], 0.403 (active); (locus YPR135W, strain CTF4, hits give low values) 0.952.

`COc1ccc(NC(=O)/C=C/c2ccc(Cl)cc2)cc1`: the normalized growth is, setting by setting: under setting [1], 0.992; (locus YAL040C, strain CLN3, hits give low values) 0.958; (locus YCL061C, strain MRC1 (second series), hits give low values) 1; under setting [2], 1; (locus YDR363W, strain ESC2, hits give low values) 1.01; (locus YER002W, strain NOP16, hits give low values) 0.956. In addition, the normalized growth by setting is: (locus YGR229C, strain SMI1, hits give low values) 0.986; under setting [3], 0.98; under setting [4], 1.02; (locus YNL175C, strain NOP13, hits give low values) 0.966; (locus YNL197C, strain WHI3, hits give low values) 0.977; (locus YNL224C, strain SQS1, hits give low values) 1. Besides, the normalized growth is, setting by setting: (locus YOR083W, strain WHI5 (second series), hits give low values) 0.961; under setting [5], 1.01.

Values taken from PubChem BioAssay AID1159580 (chemical genetic matrix, 2015).
